# Target: Streptavidin (Streptomyces avidinii) (UniProt P22629)
# Assay: compounds binding control protein streptavidin – biophysical, small-molecule microarray, 635/667 nm fluorescence, artefact control for SMM compound annotation, primary screen (AID 1147);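 also: signal reflects streptavidin binding to arrayed compounds as a control protein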
# Details: higher = more signal
# Sequence of Streptavidin (Streptomyces avidinii) (P22629 whole entry, looked up): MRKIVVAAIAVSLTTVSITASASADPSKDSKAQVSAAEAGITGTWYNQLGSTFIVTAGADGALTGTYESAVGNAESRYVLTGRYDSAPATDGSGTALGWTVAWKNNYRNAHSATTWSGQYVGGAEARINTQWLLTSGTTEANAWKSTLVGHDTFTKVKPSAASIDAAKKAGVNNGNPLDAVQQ
row,SMILES,composite z-score
1,COC(=O)[C@@]1(Cc2ccc(OC)cc2)[C@@H]2C(=CC(=O)[C@H]2CC(=O)C(=O)N2CCCC2)CN1C(=O)c1ccccc1,0.571
2,C=C(COC)/C(=C/C[C@@H](OC(=O)c1ccncc1)c1ccc(CO)o1)c1cc(C(=O)OC)ccc1OC,0.207
3,NC(=O)NCC#Cc1ccc2c(c1)[C@]1(C(=O)N2)[C@H](C(=O)Nc2nc3ccccc3s2)[C@H]2C(=O)O[C@H](c3ccccc3)[C@H](c3ccccc3)N2[C@@H]1c1ccccc1OCCO,2.4
4,COc1ccc(C(=O)Nc2ccc(CN3C(=O)[C@]4(O[C@H](CCO)[C@@H]([Si](C)(C)c5ccc(OC)cc5)[C@@H]4C)c4ccccc43)cc2)cc1,0.566
5,COc1cc2c(cc1OC)CN(C(=O)[C@@H]1[C@H]3C(=O)O[C@H](c4ccccc4)[C@H](c4ccccc4)N3[C@H](c3ccc(O)cc3)[C@@]13C(=O)Nc1ccccc13)CC2,0.523
6,[N-]=[N+]=Nc1ccccc1[C@@H]1OC(c2ccc(OCCCO)cc2)=N[C@]1(CCS(=O)(=O)c1ccccc1)C(N)=O,2.03
7,COC(=O)[C@@]1(Cc2ccc(F)cc2)[C@H]2c3cc(C(=O)N4CCCC4)n(CCCNc4ncc(C(F)(F)F)cc4Cl)c3C[C@H]2CN1C(=O)c1ccccc1,0.919
8,[N-]=[N+]=Nc1ccccc1[C@@H]1OC(c2ccc(OCCCO)cc2)=N[C@]1(Cc1ccccc1)C(=O)N1CCOCC1,1.35
9,C=CCC(OC(C)=O)[C@@H]1[C@@H](N(Cc2ccc(-c3ccccc3)cc2)C(=O)Cc2ccc(OC)cc2)c2cc(OCCCO)ccc2N1C(=O)Cc1ccc2ccccc2c1 (some centres undefined),0.192
10,CC1(C)C2C=C(C(O)C3C=CC4C(=O)NC(=O)C4N3Nc3ccc(Cl)cc3Cl)C[C@@H]1C2 (some centres undefined),0.961
11,CO[C@H]1O[C@H](CO)[C@@H](OC(=O)Nc2cccc(F)c2)[C@H](OC(=O)Nc2ccccc2)[C@@H]1OC(=O)Nc1ccccc1,0.255
12,COc1ccc(C(O)C2C=CC3C(=O)N(Cc4ccccc4)C(=O)C3N2n2cnnc2)cc1OCc1ccccc1 (centres undefined),0.296
13,COC(=O)[C@@]1(Cc2ccc(OC)cc2)[C@H]2c3cc(C(=O)N4CCCC4)n(Cc4ccc(C)c(F)c4F)c3C[C@H]2CN1C(=O)c1ccccc1,1.81
14,CC(=O)NCCCC[C@@H]1NC(=O)[C@H]2C[C@@H](C(=O)NCCCCCCNC(=O)CS)[C@@H](c3ccc(O)cc3)N2C1=O,-1.22
15,COCCOC(=O)N1C(=O)[C@@]2(c3cc(C#CC4(O)CCCCCC4)ccc31)[C@H](c1ccc(OCCO)cc1)N1[C@H](c3ccccc3)[C@H](c3ccccc3)OC(=O)[C@H]1[C@@H]2C(=O)N1CCN(c2ncccn2)CC1,2.07
16,CCCCCN1CC=CC23O[C@@H]4/C=C\CCC(C)OC(=O)C4[C@H]2C(=O)N(C(C)CO)[C@@H]3C1=O (some centres undefined),-0.659
17,COc1ccc(C#Cc2ccc3c(c2)[C@]2(C(=O)N3)[C@H](C(=O)NC[C@H](O)c3ccccc3)[C@H]3C(=O)O[C@H](c4ccccc4)[C@H](c4ccccc4)N3[C@@H]2c2ccc(O)cc2)cc1,0.539
18,COc1ccc(C#Cc2ccc3c(c2)[C@]2(C(=O)N3)[C@H](c3ccccc3OCCO)N3[C@H](c4ccccc4)[C@H](c4ccccc4)OC(=O)[C@H]3[C@@H]2C(=O)Nc2nc3ccccc3s2)cc1,1.09
19,CN1C(=O)C2C=CC(C(O)c3ccco3)N(Nc3ccccc3)C2C1=O (centres undefined),0.437

# System: not listed separately
# Assay: probe aInhba binding on compound microarray – biochemical, small-molecule microarray, 635/667 nm fluorescence, primary screen (AID 1148);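 also: score merges 667nm spot fluorescence with signal-to-noise for antibody binding to printed compounds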
# Details: higher = more signal
row,SMILES,composite z-score
1,COCCOC(=O)N1C(=O)[C@@]2(c3cc(C#CCC(C(=O)OC)C(=O)OC)ccc31)[C@H](c1ccccc1OCCO)N1[C@H](c3ccccc3)[C@H](c3ccccc3)OC(=O)[C@H]1[C@@H]2C(=O)N1CCN(c2ncccn2)CC1,0.0384
2,C=CCC(OC(C)=O)[C@@H]1[C@@H](N(Cc2ccc(-c3ccccc3)cc2)C(=O)c2cccc3ccccc23)c2cc(OCCCO)ccc2N1C(=O)c1ccc(-c2ccccc2)cc1 (some centres undefined),0.0979
3,O=C(NCCO)C1=C[C@H](Oc2ccccc2I)[C@@H](O)[C@H](N(Cc2ccco2)C(=O)Cc2ccccc2)C1,-0.202
4,C#C[C@H](O[Si](C#Cc1ccc(Oc2ccccc2)cc1)(C(C)C)C(C)C)c1ccccc1,-0.082
5,CC1CC/C=C\[C@H]2OC34C=CCN(Cc5ccccc5)C(=O)[C@H]3N(CCCO)C(=O)[C@@H]4C2C(=O)O1 (some centres undefined),-0.206
6,CCOC(=O)C[C@H]1[C@H](OC(=O)c2ccc(C(=O)c3ccccc3)cc2)[C@@H](NC(=O)c2ccccc2)c2cc(OCCCO)ccc2N1C(=O)Cc1ccc(OC)cc1,-0.0413
7,CC(C)CNC(=O)[C@@]1(Cc2ccccc2I)c2ccccc2C(=O)N(C2CCCCC2)[C@H]1c1ccc(CO)cc1,0.23
8,Cc1ccc(S[C@]2(C(=O)NCCCN(C)C)CC(=O)N(Cc3ccccc3C(F)(F)F)[C@@H]2c2ccc(CO)cc2)cc1,-0.0791
9,C=CC[C@]1(C(=O)NCCCOC)N=C(c2ccc(OCCCO)cc2)O[C@H]1c1ccccc1CN=[N+]=[N-],0.149
10,Cc1ccc(S[C@]2(C(=O)NCCCN(C)C)CC(=O)N(Cc3cc(C(F)(F)F)cc(C(F)(F)F)c3)[C@@H]2c2ccc(CO)cc2)cc1,0.0363
11,CCCC[C@H]1OB(O)C[C@H]2C1=C(COC)Cn1c(=O)n(-c3ccccc3)c(=O)n12,-0.182
12,COc1ccc(/C=C/C=O)cc1,-0.102
13,NC(=O)NCC#Cc1ccc2c(c1)[C@]1(C(=O)N2)[C@H](c2ccccc2OCCO)N2[C@H](c3ccccc3)[C@H](c3ccccc3)OC(=O)[C@H]2[C@@H]1C(=O)Nc1nc2ccccc2s1,0.0314
14,C=CCC(OC(C)=O)[C@@H]1[C@@H](N(Cc2ccc(-c3ccccc3)cc2)C(=O)c2ccc(-c3ccccc3)cc2)c2cc(OCCCO)ccc2N1C(=O)Cc1ccc2ccccc2c1 (some centres undefined),0.0051
15,Cc1ccc(N2C(=O)c3ccccc3[C@@H](C(=O)NC3CC3)[C@@H]2c2ccc(CO)cc2)nc1,-0.282
16,COCCCNC(=O)[C@@]1(C)c2ccccc2C(=O)N(C(C)C)[C@H]1c1ccc(CO)cc1,0.143
17,COC(=O)[C@@]1(Cc2ccc(OC)cc2)[C@@H]2C(=CC(=O)[C@H]2CC(=O)C(=O)N2CCCC2)CN1C(=O)c1ccccc1,0.0694
18,C=C(COC)/C(=C/C[C@@H](OC(=O)c1ccncc1)c1ccc(CO)o1)c1cc(C(=O)OC)ccc1OC,-0.0645

row,SMILES,composite z-score
1,NC(=O)NCC#Cc1ccc2c(c1)[C@]1(C(=O)N2)[C@H](C(=O)Nc2nc3ccccc3s2)[C@H]2C(=O)O[C@H](c3ccccc3)[C@H](c3ccccc3)N2[C@@H]1c1ccccc1OCCO,0.105
2,COc1ccc(C(=O)Nc2ccc(CN3C(=O)[C@]4(O[C@H](CCO)[C@@H]([Si](C)(C)c5ccc(OC)cc5)[C@@H]4C)c4ccccc43)cc2)cc1,0.0014
3,COc1cc2c(cc1OC)CN(C(=O)[C@@H]1[C@H]3C(=O)O[C@H](c4ccccc4)[C@H](c4ccccc4)N3[C@H](c3ccc(O)cc3)[C@@]13C(=O)Nc1ccccc13)CC2,0.121
4,[N-]=[N+]=Nc1ccccc1[C@@H]1OC(c2ccc(OCCCO)cc2)=N[C@]1(CCS(=O)(=O)c1ccccc1)C(N)=O,0.207
5,COC(=O)[C@@]1(Cc2ccc(F)cc2)[C@H]2c3cc(C(=O)N4CCCC4)n(CCCNc4ncc(C(F)(F)F)cc4Cl)c3C[C@H]2CN1C(=O)c1ccccc1,0.656
6,[N-]=[N+]=Nc1ccccc1[C@@H]1OC(c2ccc(OCCCO)cc2)=N[C@]1(Cc1ccccc1)C(=O)N1CCOCC1,0.0658
7,C=CCC(OC(C)=O)[C@@H]1[C@@H](N(Cc2ccc(-c3ccccc3)cc2)C(=O)Cc2ccc(OC)cc2)c2cc(OCCCO)ccc2N1C(=O)Cc1ccc2ccccc2c1 (some centres undefined),-0.0221
8,CC1(C)C2C=C(C(O)C3C=CC4C(=O)NC(=O)C4N3Nc3ccc(Cl)cc3Cl)C[C@@H]1C2 (some centres undefined),0.0236
9,CO[C@H]1O[C@H](CO)[C@@H](OC(=O)Nc2cccc(F)c2)[C@H](OC(=O)Nc2ccccc2)[C@@H]1OC(=O)Nc1ccccc1,0.289
10,COc1ccc(C(O)C2C=CC3C(=O)N(Cc4ccccc4)C(=O)C3N2n2cnnc2)cc1OCc1ccccc1 (centres undefined),-0.0962
11,COC(=O)[C@@]1(Cc2ccc(OC)cc2)[C@H]2c3cc(C(=O)N4CCCC4)n(Cc4ccc(C)c(F)c4F)c3C[C@H]2CN1C(=O)c1ccccc1,0.289
12,CC(=O)NCCCC[C@@H]1NC(=O)[C@H]2C[C@@H](C(=O)NCCCCCCNC(=O)CS)[C@@H](c3ccc(O)cc3)N2C1=O,0.0074
13,COCCOC(=O)N1C(=O)[C@@]2(c3cc(C#CC4(O)CCCCCC4)ccc31)[C@H](c1ccc(OCCO)cc1)N1[C@H](c3ccccc3)[C@H](c3ccccc3)OC(=O)[C@H]1[C@@H]2C(=O)N1CCN(c2ncccn2)CC1,0.0541
14,CCCCCN1CC=CC23O[C@@H]4/C=C\CCC(C)OC(=O)C4[C@H]2C(=O)N(C(C)CO)[C@@H]3C1=O (some centres undefined),-0.0933
15,COc1ccc(C#Cc2ccc3c(c2)[C@]2(C(=O)N3)[C@H](C(=O)NC[C@H](O)c3ccccc3)[C@H]3C(=O)O[C@H](c4ccccc4)[C@H](c4ccccc4)N3[C@@H]2c2ccc(O)cc2)cc1,-0.128
16,COc1ccc(C#Cc2ccc3c(c2)[C@]2(C(=O)N3)[C@H](c3ccccc3OCCO)N3[C@H](c4ccccc4)[C@H](c4ccccc4)OC(=O)[C@H]3[C@@H]2C(=O)Nc2nc3ccccc3s2)cc1,1.06
17,CN1C(=O)C2C=CC(C(O)c3ccco3)N(Nc3ccccc3)C2C1=O (centres undefined),-0.0131

# Source: PubChem BioAssay
